This is an account of results in paper PMC5349851, “Combinatorial bZIP dimers display complex DNA-binding specificity landscapes”.

Holding throughout (assay): SELEX-seq (CSI, HT-SELEX, round 3); SELEX-seq: 1x PBS (10 mM phosphate, 137 mM NaCl, 2.7 mM KCl) pH 7.6, 2.5 mM DTT, 50 ng/ul poly dI-dC, 0.1% BSA, 50 nM biotinylated bZIP (1:3 with partner for heterodimers), 100 nM library, room temperature, 1 h, 3 rounds; high values mean tight binding
Common to all, as to conditions: protein: recombinant;recombinant; copies: 1;1; dsDNA, one strand shown

Assay [1] addresses T1, ATF3;CEBPG (Homo sapiens;Homo sapiens, UniProt P18847;P53567 77-150;52-130, |).
T1 sequence 1: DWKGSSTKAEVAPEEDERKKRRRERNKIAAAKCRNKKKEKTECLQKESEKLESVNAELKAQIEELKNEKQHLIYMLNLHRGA
T1 sequence 2: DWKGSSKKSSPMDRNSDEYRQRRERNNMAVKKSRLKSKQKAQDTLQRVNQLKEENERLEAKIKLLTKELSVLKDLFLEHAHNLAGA

The target of assay [2] is ATF3;CEBPA (Homo sapiens;Homo sapiens, UniProt P18847;P49715 77-150;273-345, |).
The target of assay [3] is JUN;CEBPG (Homo sapiens;Homo sapiens, UniProt P05412;P53567 243-316;52-130, |).
In assay [4] the target is JUN;CEBPA (Homo sapiens;Homo sapiens, UniProt P05412;P49715 243-316;273-345, |).
Chain of JUN;CEBPA (P05412 other isoform, or with tags, fused parts or gaps |, chain 1 of 2): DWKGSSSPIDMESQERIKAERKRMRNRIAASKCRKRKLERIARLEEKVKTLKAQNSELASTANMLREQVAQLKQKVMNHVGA
Chain of JUN;CEBPA (P49715 other isoform, or with tags, fused parts or gaps |, chain 2 of 2): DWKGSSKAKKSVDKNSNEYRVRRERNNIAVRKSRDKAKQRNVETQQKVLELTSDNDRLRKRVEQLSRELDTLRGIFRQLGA
The target of assay [5] is T2, BATF3;CEBPG (Homo sapiens;Homo sapiens, UniProt Q9NR55;P53567 26-99;52-130, |).
T2 sequence 1: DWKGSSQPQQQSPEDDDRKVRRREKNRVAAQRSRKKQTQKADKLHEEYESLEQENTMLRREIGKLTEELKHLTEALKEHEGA
T2 sequence 2: T1 sequence 2

For assay [6], the target named is BATF3;CEBPA (Homo sapiens;Homo sapiens, UniProt Q9NR55;P49715 26-99;273-345, |).
Chain of BATF3;CEBPA (P49715 other isoform, or with tags, fused parts or gaps |): as the sequence (P49715 other isoform, or with tags, fused parts or gaps |, chain 2 of 2) above
Assay [7] deals with T3, ATF3;ATF3 (Homo sapiens;Homo sapiens, UniProt P18847;P18847 77-150;77-150, |).
T3 sequence 1: T1 sequence 1
T3 sequence 2: T1 sequence 1

For assay [8], the target named is JUNB;CEBPA (Homo sapiens;Homo sapiens, UniProt P17275;P49715 259-332;273-345, |).
Chain of JUNB;CEBPA (P17275 other isoform, or with tags, fused parts or gaps |, chain 1 of 2): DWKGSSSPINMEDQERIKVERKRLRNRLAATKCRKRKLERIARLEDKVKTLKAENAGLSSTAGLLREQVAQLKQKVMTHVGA
Chain of JUNB;CEBPA (P49715 other isoform, or with tags, fused parts or gaps |, chain 2 of 2): as the sequence (P49715 other isoform, or with tags, fused parts or gaps |, chain 2 of 2) above
Assay [9] deals with T4, BATF;CEBPG (Homo sapiens;Homo sapiens, UniProt Q16520;P53567 17-90;52-130, |).
T4 sequence 1: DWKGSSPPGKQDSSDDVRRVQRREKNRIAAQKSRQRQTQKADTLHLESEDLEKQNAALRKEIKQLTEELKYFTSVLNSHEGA
T4 sequence 2: T1 sequence 2

Assay [10] concerns the target T5, FOSL1;CEBPG (Homo sapiens;Homo sapiens, UniProt P15407;P53567 96-169;52-130, |).
T5 sequence 1: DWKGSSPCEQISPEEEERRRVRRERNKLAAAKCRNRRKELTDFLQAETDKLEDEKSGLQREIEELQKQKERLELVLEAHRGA
T5 sequence 2: T1 sequence 2

In the case of ATGACGCAAT, the binding signal in assay [1] was 1 relative CSI intensity (max = 1); in assay [2] it was 0.754 relative CSI intensity (max = 1); in assay [3], 1 relative CSI intensity (max = 1); in assay [4], 0.7 relative CSI intensity (max = 1); in [5], 0.954 relative CSI intensity (max = 1); in [6], 0.595 relative CSI intensity (max = 1). The binding signal was 0.0322 relative CSI intensity (max = 1) in assay [7], 1 relative CSI intensity (max = 1) in assay [8], 0.678 relative CSI intensity (max = 1) in assay [9] and 1 relative CSI intensity (max = 1) in [10].
For ATGATGCAAT, the binding signal was 0.538 relative CSI intensity (max = 1) in assay [1]; 0.655 relative CSI intensity (max = 1) in assay [2]; 0.445 relative CSI intensity (max = 1) in assay [3]; 0.679 relative CSI intensity (max = 1) in assay [4]; 0.78 relative CSI intensity (max = 1) in assay [5]; 0.725 relative CSI intensity (max = 1) in assay [6]. Also, the binding signal in [7] was 0.00513 relative CSI intensity (max = 1); in assay [8] it was 0.927 relative CSI intensity (max = 1); in [9] it was 0.553 relative CSI intensity (max = 1); in [10], 0.498 relative CSI intensity (max = 1).
As to ATGACGTAAT, the binding signal in [1] was 0.53 relative CSI intensity (max = 1); in [2], 0.606 relative CSI intensity (max = 1); in assay [3] it was 0.246 relative CSI intensity (max = 1); in assay [4], 0.286 relative CSI intensity (max = 1); in assay [5] it was 0.306 relative CSI intensity (max = 1); in [6], 0.226 relative CSI intensity (max = 1). The binding signal in assay [7] was 0.196 relative CSI intensity (max = 1); in [8], 0.144 relative CSI intensity (max = 1); in [9], 0.22 relative CSI intensity (max = 1); in assay [10], 0.318 relative CSI intensity (max = 1).
Take CCTGACGTCA: the binding signal was 0.0196 relative CSI intensity (max = 1) in assay [1]; 0.18 relative CSI intensity (max = 1) in assay [2]; 0.00973 relative CSI intensity (max = 1) in assay [4]; 0.00277 relative CSI intensity (max = 1) in assay [5]; 0.00253 relative CSI intensity (max = 1) in [6]; 0.0945 relative CSI intensity (max = 1) in [7]. The binding signal in assay [8] is 0.00467 relative CSI intensity (max = 1); in [9], 0.0162 relative CSI intensity (max = 1).
Take ATGACGGAAT: the binding signal in assay [1] was 0.0128 relative CSI intensity (max = 1); in assay [2], 0.105 relative CSI intensity (max = 1); in assay [3], 0.0184 relative CSI intensity (max = 1); in assay [4], 0.00425 relative CSI intensity (max = 1); in assay [5] it was 0.00179 relative CSI intensity (max = 1); in assay [7], 0.00639 relative CSI intensity (max = 1). In addition, the binding signal is 0.00413 relative CSI intensity (max = 1) in [8] and 0.00661 relative CSI intensity (max = 1) in assay [9].
For ATGACGTCAT, the binding signal is 0.268 relative CSI intensity (max = 1) in [1]; 1 relative CSI intensity (max = 1) in assay [2]; 0.705 relative CSI intensity (max = 1) in assay [3]; 1 relative CSI intensity (max = 1) in assay [4]; 0.108 relative CSI intensity (max = 1) in assay [5]; 0.0986 relative CSI intensity (max = 1) in [6]. Besides, the binding signal in assay [7] is 1 relative CSI intensity (max = 1); in assay [8], 0.0515 relative CSI intensity (max = 1); in [9] it was 0.12 relative CSI intensity (max = 1); in assay [10], 0.43 relative CSI intensity (max = 1).
